Source: the supplement of paper PMC11732987, “Enantioselective OTUD7B fragment discovery through chemoproteomics screening and high-throughput optimisation” (Communications Chemistry, 2025)

Tests used:
Experiment in all cases: log2 ratio of Biotin-Ahx-Ub-VS probe labelling (fragment/DMSO); higher = less target engagement (more negative = stronger competition), active = hit call of the paper (q ≤ 0.05, log2 ratio ≤ -1)
Settings in all cases: compound concentration: 200 uM; treatment time: 3 h
USP19 = target: T1, USP19 (UniProt O94966)
T1 sequence (whole entry): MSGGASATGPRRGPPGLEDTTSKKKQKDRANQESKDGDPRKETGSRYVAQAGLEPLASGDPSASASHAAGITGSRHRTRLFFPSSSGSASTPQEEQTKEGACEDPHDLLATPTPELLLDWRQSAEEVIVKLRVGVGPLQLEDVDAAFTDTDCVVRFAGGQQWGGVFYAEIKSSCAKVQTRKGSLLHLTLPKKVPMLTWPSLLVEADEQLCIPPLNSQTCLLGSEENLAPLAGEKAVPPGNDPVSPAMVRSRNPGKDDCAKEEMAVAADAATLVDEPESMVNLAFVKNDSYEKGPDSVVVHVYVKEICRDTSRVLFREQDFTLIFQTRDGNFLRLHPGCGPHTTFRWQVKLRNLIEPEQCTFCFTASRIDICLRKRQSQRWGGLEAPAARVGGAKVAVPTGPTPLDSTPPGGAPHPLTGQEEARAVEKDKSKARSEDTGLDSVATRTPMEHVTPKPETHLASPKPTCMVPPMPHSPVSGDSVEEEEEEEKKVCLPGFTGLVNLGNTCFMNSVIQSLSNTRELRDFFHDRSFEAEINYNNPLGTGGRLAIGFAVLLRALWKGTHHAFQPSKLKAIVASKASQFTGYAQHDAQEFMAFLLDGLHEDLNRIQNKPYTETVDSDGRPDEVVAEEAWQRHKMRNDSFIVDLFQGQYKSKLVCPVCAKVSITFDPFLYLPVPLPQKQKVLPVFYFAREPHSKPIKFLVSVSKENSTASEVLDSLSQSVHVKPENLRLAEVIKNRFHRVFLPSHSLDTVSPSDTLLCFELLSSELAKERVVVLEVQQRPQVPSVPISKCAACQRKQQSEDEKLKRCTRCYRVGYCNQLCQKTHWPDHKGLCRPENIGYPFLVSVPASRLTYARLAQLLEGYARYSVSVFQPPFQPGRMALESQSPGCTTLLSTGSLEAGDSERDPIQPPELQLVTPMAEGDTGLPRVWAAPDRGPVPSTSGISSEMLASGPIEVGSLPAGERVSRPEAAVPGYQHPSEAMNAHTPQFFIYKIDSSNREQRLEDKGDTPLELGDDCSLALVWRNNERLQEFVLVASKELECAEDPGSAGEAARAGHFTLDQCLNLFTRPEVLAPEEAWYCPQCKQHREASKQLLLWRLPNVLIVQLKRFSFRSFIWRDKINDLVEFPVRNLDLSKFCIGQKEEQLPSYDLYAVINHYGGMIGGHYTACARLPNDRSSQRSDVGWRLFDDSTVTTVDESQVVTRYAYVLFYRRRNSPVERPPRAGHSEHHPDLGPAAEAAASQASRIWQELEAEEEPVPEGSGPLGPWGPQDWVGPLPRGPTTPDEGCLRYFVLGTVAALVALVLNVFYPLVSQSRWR
Procedure, shortened: (§1)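 Labelled DUBs from HEK293T lysate were NeutrAvidin-enriched, digested with LysC and trypsin, and run by diaPASEF LC-MS/MS. Before that, each 495 µg sample in Tris/CHAPS/IGEPAL buffer with protease inhibitors was treated in triplicate with fragment at 200 µM or vehicle for 3 h, then with Biotin-Ahx-Ub-VS at 0.5 µM final for 1 h. Values are average log2 ratios of fragment over vehicle by unpaired t-test, based on global-median-normalised Spectronaut label-free quantities from proteins with ≥2 unique peptides.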

USP24 = USP24 (UniProt Q9UPU5)
Procedure, shortened: as §1

USP25 = target: T2, USP25 (UniProt Q9UHP3)
T2 sequence (whole entry): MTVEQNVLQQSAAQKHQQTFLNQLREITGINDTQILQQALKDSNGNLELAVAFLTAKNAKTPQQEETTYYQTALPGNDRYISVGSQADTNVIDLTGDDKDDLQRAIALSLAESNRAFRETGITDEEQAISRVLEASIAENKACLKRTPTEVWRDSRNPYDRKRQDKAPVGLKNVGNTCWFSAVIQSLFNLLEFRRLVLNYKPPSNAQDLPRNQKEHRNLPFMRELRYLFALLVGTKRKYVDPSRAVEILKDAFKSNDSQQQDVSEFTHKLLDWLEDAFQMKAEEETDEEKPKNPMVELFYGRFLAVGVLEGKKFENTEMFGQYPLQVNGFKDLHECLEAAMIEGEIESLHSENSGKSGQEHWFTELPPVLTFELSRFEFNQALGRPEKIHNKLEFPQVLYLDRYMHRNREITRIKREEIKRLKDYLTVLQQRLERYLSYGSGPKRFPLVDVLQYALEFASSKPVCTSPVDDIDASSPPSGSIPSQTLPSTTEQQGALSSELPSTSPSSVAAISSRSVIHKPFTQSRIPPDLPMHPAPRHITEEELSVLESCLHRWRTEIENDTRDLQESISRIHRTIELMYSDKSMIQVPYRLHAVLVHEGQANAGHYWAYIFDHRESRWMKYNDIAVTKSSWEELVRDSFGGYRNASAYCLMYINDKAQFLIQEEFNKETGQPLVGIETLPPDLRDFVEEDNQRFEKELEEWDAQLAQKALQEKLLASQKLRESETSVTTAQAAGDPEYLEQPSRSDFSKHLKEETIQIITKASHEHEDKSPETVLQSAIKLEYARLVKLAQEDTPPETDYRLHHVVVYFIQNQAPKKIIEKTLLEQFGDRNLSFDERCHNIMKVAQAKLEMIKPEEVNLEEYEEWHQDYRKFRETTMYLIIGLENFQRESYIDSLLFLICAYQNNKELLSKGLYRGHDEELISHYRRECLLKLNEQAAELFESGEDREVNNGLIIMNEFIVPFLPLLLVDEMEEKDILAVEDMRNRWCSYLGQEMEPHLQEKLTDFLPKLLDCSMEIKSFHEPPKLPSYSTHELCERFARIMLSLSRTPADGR
Procedure, shortened: as §1

USP28 = target: T3, USP28 (UniProt Q96RU2)
T3 sequence (whole entry): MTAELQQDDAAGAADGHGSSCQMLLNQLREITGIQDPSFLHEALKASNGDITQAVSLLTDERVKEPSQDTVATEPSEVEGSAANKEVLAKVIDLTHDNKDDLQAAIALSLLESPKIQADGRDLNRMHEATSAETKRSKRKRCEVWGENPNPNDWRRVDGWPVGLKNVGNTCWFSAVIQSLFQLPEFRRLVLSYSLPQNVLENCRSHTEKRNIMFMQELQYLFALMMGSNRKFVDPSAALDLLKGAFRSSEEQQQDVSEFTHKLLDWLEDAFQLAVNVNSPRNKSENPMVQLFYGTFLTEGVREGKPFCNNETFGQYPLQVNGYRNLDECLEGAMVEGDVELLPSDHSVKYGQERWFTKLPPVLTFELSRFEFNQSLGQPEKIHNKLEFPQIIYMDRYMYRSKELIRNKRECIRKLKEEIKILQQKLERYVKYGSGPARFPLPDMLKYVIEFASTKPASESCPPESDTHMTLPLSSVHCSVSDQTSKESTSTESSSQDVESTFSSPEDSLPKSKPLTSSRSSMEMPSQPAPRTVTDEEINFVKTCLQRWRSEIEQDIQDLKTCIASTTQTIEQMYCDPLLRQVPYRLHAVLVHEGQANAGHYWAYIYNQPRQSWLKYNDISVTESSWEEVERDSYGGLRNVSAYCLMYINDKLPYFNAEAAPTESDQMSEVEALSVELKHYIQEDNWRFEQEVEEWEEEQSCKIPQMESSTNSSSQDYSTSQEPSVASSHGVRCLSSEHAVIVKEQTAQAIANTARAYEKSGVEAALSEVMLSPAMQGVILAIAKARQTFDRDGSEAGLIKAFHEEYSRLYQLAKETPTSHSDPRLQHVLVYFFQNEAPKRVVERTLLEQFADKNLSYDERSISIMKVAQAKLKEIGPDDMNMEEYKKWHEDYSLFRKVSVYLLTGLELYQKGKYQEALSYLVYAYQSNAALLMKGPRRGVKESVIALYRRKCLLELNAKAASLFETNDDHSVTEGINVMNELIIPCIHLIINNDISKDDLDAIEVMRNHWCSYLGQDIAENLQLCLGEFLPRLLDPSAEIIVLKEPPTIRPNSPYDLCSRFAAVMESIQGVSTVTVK
Procedure, shortened: as §1

Measured: log2 ratio of Biotin-Ahx-Ub-VS probe labelling

Sequence of USP24 (Q9UPU5 whole entry): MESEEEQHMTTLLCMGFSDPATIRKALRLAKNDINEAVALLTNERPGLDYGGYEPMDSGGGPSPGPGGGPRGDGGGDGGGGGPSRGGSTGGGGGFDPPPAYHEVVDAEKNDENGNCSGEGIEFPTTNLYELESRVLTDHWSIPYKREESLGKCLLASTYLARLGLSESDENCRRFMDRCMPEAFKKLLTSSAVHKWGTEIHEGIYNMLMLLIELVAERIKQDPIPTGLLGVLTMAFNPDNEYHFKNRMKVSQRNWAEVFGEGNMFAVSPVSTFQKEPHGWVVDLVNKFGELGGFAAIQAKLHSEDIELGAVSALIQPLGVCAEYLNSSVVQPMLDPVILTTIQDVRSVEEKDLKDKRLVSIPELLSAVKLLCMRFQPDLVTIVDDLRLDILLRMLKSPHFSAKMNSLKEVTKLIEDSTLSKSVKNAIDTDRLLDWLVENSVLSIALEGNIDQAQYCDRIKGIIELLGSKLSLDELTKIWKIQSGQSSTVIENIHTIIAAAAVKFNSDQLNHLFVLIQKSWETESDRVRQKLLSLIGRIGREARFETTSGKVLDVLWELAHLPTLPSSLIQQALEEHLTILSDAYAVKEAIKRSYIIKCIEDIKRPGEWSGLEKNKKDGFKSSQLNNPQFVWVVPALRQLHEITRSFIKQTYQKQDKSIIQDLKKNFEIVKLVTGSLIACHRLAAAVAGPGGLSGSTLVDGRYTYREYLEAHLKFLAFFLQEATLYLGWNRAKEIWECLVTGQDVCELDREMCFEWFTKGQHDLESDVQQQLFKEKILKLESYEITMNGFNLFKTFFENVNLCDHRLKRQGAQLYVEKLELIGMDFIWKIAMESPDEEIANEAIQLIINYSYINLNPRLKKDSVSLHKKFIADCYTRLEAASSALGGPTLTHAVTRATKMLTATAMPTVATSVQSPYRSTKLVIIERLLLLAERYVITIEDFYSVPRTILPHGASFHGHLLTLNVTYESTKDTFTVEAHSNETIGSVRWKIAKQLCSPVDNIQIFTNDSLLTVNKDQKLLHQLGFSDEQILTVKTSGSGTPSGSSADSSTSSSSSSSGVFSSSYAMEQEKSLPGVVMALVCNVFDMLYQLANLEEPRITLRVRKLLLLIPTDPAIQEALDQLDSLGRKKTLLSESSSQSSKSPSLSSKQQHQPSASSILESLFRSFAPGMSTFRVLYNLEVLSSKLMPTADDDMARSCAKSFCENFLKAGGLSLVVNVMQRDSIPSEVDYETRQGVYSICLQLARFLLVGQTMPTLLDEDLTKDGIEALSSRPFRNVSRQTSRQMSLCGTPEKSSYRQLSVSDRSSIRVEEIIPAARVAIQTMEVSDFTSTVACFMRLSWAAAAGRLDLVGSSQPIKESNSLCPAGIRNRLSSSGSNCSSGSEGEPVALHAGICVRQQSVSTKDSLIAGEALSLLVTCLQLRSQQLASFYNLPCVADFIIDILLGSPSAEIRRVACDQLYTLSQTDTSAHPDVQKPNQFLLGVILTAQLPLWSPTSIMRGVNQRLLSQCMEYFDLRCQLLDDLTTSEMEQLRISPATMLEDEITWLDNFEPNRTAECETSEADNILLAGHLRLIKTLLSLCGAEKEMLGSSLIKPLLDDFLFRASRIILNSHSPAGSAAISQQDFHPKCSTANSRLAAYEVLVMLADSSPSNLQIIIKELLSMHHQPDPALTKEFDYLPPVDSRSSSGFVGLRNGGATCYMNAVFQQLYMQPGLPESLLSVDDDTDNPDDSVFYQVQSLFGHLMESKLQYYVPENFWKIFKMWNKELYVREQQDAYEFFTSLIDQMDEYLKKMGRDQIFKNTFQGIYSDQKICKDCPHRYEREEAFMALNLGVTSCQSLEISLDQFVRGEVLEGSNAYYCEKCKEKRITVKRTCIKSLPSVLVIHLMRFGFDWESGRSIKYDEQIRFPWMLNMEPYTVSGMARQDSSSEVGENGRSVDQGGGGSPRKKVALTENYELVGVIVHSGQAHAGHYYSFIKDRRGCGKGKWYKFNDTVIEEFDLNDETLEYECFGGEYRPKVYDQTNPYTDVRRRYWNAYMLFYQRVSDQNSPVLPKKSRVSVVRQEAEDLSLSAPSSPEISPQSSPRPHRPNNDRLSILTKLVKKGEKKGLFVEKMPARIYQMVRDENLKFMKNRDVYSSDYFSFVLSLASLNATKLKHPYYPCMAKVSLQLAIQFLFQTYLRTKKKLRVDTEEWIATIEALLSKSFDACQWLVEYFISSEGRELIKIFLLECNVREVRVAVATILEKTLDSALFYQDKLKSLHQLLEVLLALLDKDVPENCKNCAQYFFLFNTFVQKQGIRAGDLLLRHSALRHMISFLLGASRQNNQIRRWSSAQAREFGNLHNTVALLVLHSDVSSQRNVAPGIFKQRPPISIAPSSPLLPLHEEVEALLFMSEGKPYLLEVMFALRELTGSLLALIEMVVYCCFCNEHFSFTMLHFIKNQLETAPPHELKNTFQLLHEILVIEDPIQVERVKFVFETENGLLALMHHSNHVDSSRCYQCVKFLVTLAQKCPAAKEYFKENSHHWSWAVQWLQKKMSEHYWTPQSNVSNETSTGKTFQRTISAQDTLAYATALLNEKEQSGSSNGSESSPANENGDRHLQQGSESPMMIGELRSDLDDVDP

Cl.O=C(CCl)N1CCN(Cc2ccccc2)CC1
inactive: USP19 -0.21 | USP24 -0.611 | USP25 -0.226 | USP28 -0.511
